According to PubChem BioAssay (NCATS):
Inconclusive results are not listed. Unless noted, the call rests on the fitted dose curve; in most records, active means well fitted curve in either direction with a large enough effect (not every such curve was filed as active); inconclusive means small, poorly fitted or top-dose-only effect, or another doubt; inactive means flat fitted curve, though single readings scatter.

Columns and labels:
[1] = AP1 Signaling Pathway (AID 357); settings: ME-180 AP-1-bla reporter, EGF-induced, beta-lactamase ratio, 5 h; at 17.2 µM (top of the series) unless noted;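 further: ME-180 reporter cells stimulated with EGF at its EC50 level; on the % scale 0 is the no-effect control and ±100 the full control effect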
Method in brief: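 A ratiometric CCF4 readout (405 nm excitation; 460 and 530 nm emission) quantified AP-1-driven beta-lactamase in ME-180 cells after 5 h with compound and EC50 EGF; AC50 values were derived for activators and inhibitors.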

[2] = NFAT Signaling Pathway (AID 444); settings: Jurkat NFAT-bla M1, carbachol, beta-lactamase ratio, 5 h; at 17.2 µM (top of the series) unless noted;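 further: carbachol stimulus at about its EC50 of 1 µM final; on the % scale 0 is the no-effect control and ±100 the full control effect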
Method in brief: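 Read-out: CCF4 FRET ratio (460 nm/530 nm) after 1 h RT dye loading, used for %activity and AC50 from titration series. Cells: Jurkat NFAT-β-lactamase/M1 line, treated with compound plus 1 uM carbachol for 5 h, 37 °C.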

[3] = Stat Signaling Pathway (AID 446); settings: ME-180 SIE beta-lactamase reporter, IL-6 stimulated, 5 h; at 17.2 µM (top of the series) unless noted;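 further: ME-180 cervical cancer cells given 40 pM IL-6 alongside compound; SIE-controlled beta-lactamase reporter measured as 460/530 nm FRET emission ratio; on the % scale 0 is the no-effect control and ±100 the full control effect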
Method in brief: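 ME-180 SIE-bla cells; overnight plating; cpd + IL-6 40 pM, 5 h, 37 C; LiveBLAzer 2.5 h RT; 460/530 nm emission ratio. Normalized to 300 pM IL-6 and 125 nM JAK inhibitor controls.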

[4] = target: Glucocorticoid receptor (Homo sapiens) (UniProt P04150); test: GR-GFP Redistribution (AID 450;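 active means compounds whose dose series gives a full or clear partial fitted curve of increased nuclear translocation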; further: potency means the concentration at half of the fitted maximal effect)
Glucocorticoid receptor (Homo sapiens), sequence (P04150 whole entry, looked up): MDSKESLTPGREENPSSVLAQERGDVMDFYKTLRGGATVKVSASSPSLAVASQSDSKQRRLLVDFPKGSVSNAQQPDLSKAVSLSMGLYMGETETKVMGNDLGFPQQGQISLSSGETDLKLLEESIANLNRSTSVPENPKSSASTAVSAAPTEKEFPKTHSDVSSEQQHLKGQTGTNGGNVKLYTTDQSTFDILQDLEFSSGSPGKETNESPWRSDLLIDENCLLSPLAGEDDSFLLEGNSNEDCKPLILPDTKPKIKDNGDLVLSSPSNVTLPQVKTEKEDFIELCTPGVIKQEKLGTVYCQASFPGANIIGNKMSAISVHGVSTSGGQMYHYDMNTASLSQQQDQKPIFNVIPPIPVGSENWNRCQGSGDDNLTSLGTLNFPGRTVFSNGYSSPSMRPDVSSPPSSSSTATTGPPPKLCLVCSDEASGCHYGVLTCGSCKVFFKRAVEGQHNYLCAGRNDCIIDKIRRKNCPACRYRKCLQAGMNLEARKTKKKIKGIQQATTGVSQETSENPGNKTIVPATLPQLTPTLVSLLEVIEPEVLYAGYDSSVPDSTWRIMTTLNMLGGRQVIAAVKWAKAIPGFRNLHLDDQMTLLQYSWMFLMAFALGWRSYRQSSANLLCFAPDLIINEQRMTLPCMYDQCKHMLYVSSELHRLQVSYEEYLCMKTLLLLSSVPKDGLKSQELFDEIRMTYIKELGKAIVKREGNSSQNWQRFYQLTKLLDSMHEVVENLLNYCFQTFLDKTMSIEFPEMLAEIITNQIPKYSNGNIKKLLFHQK

CN1CCN(CCCCOc2ccc(F)cc2)CC1
inactive: activity change, negative = inhibition [1] 10.9% | activity change, negative = inhibition [2] -9.28% | activity, negative = inhibition [3] -0.445% | Potency [4] > 20.6 µM

CC(=O)Oc1ccccc1C1OCCN1C(C)=O (centres undefined)
inactive: activity change, negative = inhibition [1] 14.2% | activity change, negative = inhibition [2] -10.3% | activity, negative = inhibition [3] 17% | Potency [4] > 20.6 µM

CN(C)c1ccc(C=NCCC2(O)CCOC(C)(C)C2)cc1 (centres undefined)
inactive: activity change, negative = inhibition [1] 0.733% | activity change, negative = inhibition [2] 4.94% | activity, negative = inhibition [3] -0.198% | Potency [4] > 20.6 µM

Cn1c(=O)[nH]c2cc(Cl)cnc21
inactive: activity change, negative = inhibition [1] 7.54% | activity change, negative = inhibition [2] 3.47% | activity, negative = inhibition [3] 5.04% | Potency [4] > 20.6 µM

CCCCCOc1ccccc1C(=O)NCC(=O)O
inactive: activity change, negative = inhibition [1] 1.59% | activity change, negative = inhibition [2] 0.449% | activity, negative = inhibition [3] 9.43% | Potency [4] > 20.6 µM

CCOc1ccc(-c2nnc3sc(-c4ccccc4OC)nn23)cc1
inactive: activity change, negative = inhibition [1] 18% | activity change, negative = inhibition [2] -19.8% | activity, negative = inhibition [3] 5.75% | Potency [4] > 20.6 µM

c1cc2c(cc1C1=Nn3c(nnc3C3CCCCC3)SC1)OCO2
inactive: activity change, negative = inhibition [1] -22.3% | activity change, negative = inhibition [2] 14.4% | activity, negative = inhibition [3] -7.03% | Potency [4] > 20.6 µM

COc1ccc2oc(=O)c(-c3nc(C)cs3)cc2c1
inactive: activity change, negative = inhibition [1] 19.7% | activity change, negative = inhibition [2] -8.83% | activity, negative = inhibition [3] 17.3% | Potency [4] > 20.6 µM

CCOP(=O)(c1ccccc1)c1nc(-c2ccc(F)cc2)oc1N1CCCCC1 (centres undefined)
inactive: activity change, negative = inhibition [1] -11.9% | activity change, negative = inhibition [2] 3.09% | activity, negative = inhibition [3] 4.79% | Potency [4] > 20.6 µM

CCOC(=O)C1=C(C)NC(=O)C1CC(=O)Nc1ccccc1 (centres undefined)
inactive: activity change, negative = inhibition [1] -1.66% | activity change, negative = inhibition [2] 25.9% | activity, negative = inhibition [3] 3.03% | Potency [4] > 20.6 µM

COc1ccc(C(=O)Nc2nc(N)n(-c3ccccc3)n2)cc1OC
inactive: activity change, negative = inhibition [1] -0.0315% | activity change, negative = inhibition [2] -1.36% | activity, negative = inhibition [3] 1.75% | Potency [4] > 20.6 µM

CSc1nc2sc3c(c2c2nnnn12)CCC3
inactive: activity change, negative = inhibition [1] -5.46% | activity change, negative = inhibition [2] -14.8% | activity, negative = inhibition [3] 9.44% | Potency [4] > 20.6 µM

CCOc1ccc2c(c1)n([O-])c1c([n+]2=O)CCCC1
inactive: activity change, negative = inhibition [1] 9.01% | activity change, negative = inhibition [2] -13% | activity, negative = inhibition [3] 1.7% | Potency [4] > 20.6 µM

COc1ccc(OC)c(C2/C(=C(\O)c3ccc4c(c3)OCCO4)C(=O)C(=O)N2CCCN(C)C)c1 (centres undefined)
inactive: activity change, negative = inhibition [1] 4.27% | activity change, negative = inhibition [2] 12.2% | activity, negative = inhibition [3] -7.15% | Potency [4] > 20.6 µM

O=C1OC(Nc2ccc(Br)cn2)c2ccccc21 (centres undefined)
inactive: activity change, negative = inhibition [1] 12.2% | activity change, negative = inhibition [2] 16.3% | activity, negative = inhibition [3] 3.14% | Potency [4] > 20.6 µM

CSc1nc(C)c2c(c1C#N)CCCC2
inactive: activity change, negative = inhibition [1] -16.1% | activity change, negative = inhibition [2] -18.1% | activity, negative = inhibition [3] 16.1% | Potency [4] > 20.6 µM

CCOC(=O)CSc1nc(NC#N)nc(N(CC)CC)n1
inactive: activity change, negative = inhibition [1] 8.62% | activity change, negative = inhibition [2] -5.47% | activity, negative = inhibition [3] -5.41% | Potency [4] > 20.6 µM

COc1ccccc1NC(=O)CSc1nnc(-c2ccc(NC(C)=O)cc2)n1C
inactive: activity change, negative = inhibition [1] -3.49% | activity change, negative = inhibition [2] -2.99% | activity, negative = inhibition [3] -0.879% | Potency [4] > 20.6 µM

O=C(CNC1=NCCC1)c1ccc2c(c1)OCCO2
inactive: activity change, negative = inhibition [1] 5.51% | activity change, negative = inhibition [2] -10.1% | activity, negative = inhibition [3] -3.23% | Potency [4] > 20.6 µM

CCOc1ccc(C2C(C(=O)c3ccc(C)o3)=C(O)C(=O)N2CCCN(CC)CC)cc1 (centres undefined)
inactive: activity change, negative = inhibition [1] -5.84% | activity change, negative = inhibition [2] 12.8% | activity, negative = inhibition [3] 6.24% | Potency [4] > 20.6 µM

C=CCOc1nc2c(c(=O)n(C)c(=O)n2C)n1Cc1ccc(Cl)cc1Cl
inactive: activity change, negative = inhibition [1] 4.26% | activity change, negative = inhibition [2] -9.88% | activity, negative = inhibition [3] -16.6% | Potency [4] > 20.6 µM

Cc1ccc(C(=O)NCCCNCCCNC(=O)c2ccc(C)nc2)cn1
inactive: activity change, negative = inhibition [1] 8.18% | activity change, negative = inhibition [2] -5.81% | activity, negative = inhibition [3] 5.34% | Potency [4] > 20.6 µM

COc1ccc(OC)c(C2=Nn3c(nnc3-c3ccco3)SC2)c1
inactive: activity change, negative = inhibition [1] -13.7% | activity change, negative = inhibition [2] 24.6% | activity, negative = inhibition [3] -6.07% | Potency [4] > 20.6 µM

O=C(C1CC1(c1ccccc1)c1ccccc1)N1CCOCC1 (centres undefined)
inactive: activity change, negative = inhibition [1] -9.16% | activity change, negative = inhibition [2] 10.4% | activity, negative = inhibition [3] 0.797% | Potency [4] > 20.6 µM

CC(=O)/C(C#N)=C1\NC(=O)C(Cc2ccccc2Cl)S1 (centres undefined)
inactive: activity change, negative = inhibition [1] 8.76% | activity change, negative = inhibition [2] -3.03% | activity, negative = inhibition [3] -6.04% | Potency [4] > 20.6 µM

O=C(C1=C(O)C(=O)N(CCN2CCOCC2)C1c1cccnc1)c1cc2ccccc2o1 (centres undefined)
inactive: activity change, negative = inhibition [1] 8.94% | activity change, negative = inhibition [2] -4.55% | activity, negative = inhibition [3] 3.87% | Potency [4] > 20.6 µM
